# Measured values reported in ChEMBL document CHEMBL3433997, “St. Jude Leishmania screening dataset” (2016).
# Key:
# Assay type in all cases: functional
# [1] = biological target: Solute carrier family 2, facilitated glucose transporter member 1 (Homo sapiens) (UniProt P11166); assay: ST_JUDE_LEISH: Cytotoxicity at 2uM final concentration against transgenic Leishmania Mexicana promastigotes LmGLUT1 that are glucose transport deficient and complemented with the human glucose transporter GLUT1. Activity is measured by DNA content using SYBR green in vitro
# [2] = biological target: Hexose transporter 1 (Plasmodium falciparum) (UniProt O97467); assay: ST_JUDE_LEISH: Cytotoxicity at 2uM final concentration against transgenic Leishmania Mexicana promastigotes LmPfHT that are glucose transport deficient and complemented with the Plasmodium falciparum hexose transporter. Activity is measured by DNA content using SYBR green in vitro
# [3] = biological target: Glucose transporter (Leishmania mexicana) (UniProt O61059); assay: ST_JUDE_LEISH: Cytotoxicity at 2uM final concentration against transgenic Leishmania Mexicana promastigotes LmGT2 that are glucose transport deficient and complemented with the L. Mexicana glucose transporter 2. Activity is measured by DNA content using SYBR green in vitro
# Chain of Solute carrier family 2, facilitated glucose transporter member 1 (Homo sapiens) (P11166 whole entry): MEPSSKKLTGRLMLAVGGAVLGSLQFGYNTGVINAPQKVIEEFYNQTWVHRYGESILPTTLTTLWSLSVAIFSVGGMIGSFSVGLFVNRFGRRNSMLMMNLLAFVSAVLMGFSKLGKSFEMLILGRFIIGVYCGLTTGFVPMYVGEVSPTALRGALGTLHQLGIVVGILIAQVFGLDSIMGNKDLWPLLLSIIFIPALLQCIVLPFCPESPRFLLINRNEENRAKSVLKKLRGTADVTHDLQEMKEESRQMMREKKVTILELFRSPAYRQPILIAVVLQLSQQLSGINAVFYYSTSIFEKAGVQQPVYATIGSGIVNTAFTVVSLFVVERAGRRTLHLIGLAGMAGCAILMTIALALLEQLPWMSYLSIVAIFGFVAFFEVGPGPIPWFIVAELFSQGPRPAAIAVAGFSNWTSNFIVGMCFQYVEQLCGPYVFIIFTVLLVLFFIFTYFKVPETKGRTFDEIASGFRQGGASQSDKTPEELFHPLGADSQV
Compound,inhibition [1],inhibition [2],inhibition [3]
Cc1cc(N/N=C/c2ccccc2[N+](=O)[O-])c2ccc(F)cc2n1,2.1%,4.11%,1.62%
COc1ccc2nccc([C@@H](O)CN3CCC(NC(=O)c4ccc(C5(C(F)(F)F)N=N5)cc4)CC3)c2c1,14.3%,24.5%,40.7%
N=C(NCC1CC1c1ccccc1)c1cccc(C(=N)NCC2CC2c2ccccc2)n1 (centres undefined),5.1%,5.88%,6.3%
O=C(NC1CCCc2ccccc21)[C@@H]1CCCN1C(=O)c1ccc(O)c(-c2ccc(Cl)c(Cl)c2)c1 (some centres undefined),0.06%,-0.61%,-0.01%
CCOc1ccc2[nH]c(C)cc(=NN=Cc3cccc(F)c3)c2c1,-0.81%,-2.04%,0.95%
CN(CCCCCNC(=O)/C=C/c1ccc(Cl)c(Cl)c1)CCCCc1c[nH]c2ccccc12,0.57%,0.62%,1.11%
COc1ccc2[nH]c(C)cc(=NN=Cc3cc(C)ccc3O)c2c1,13.1%,11.2%,8.77%
Cc1nn(-c2ccccc2)c2c1C(c1ccc(C(C)C)cc1)N1C(=N2)N(Cc2ccccc2)c2ccccc21 (centres undefined),4.28%,2.86%,1.85%
CN1CCC(N2CCN(CCOc3cc(NC(=O)/C=C/c4ccccc4Cl)ccc3Br)CC2)CC1,0.25%,2.87%,-1.82%
OCCN1CCN(Cc2ccc(-c3cccc(-c4nc5cc(C(F)(F)F)ccc5[nH]4)c3)cc2)CC1,7.65%,7.08%,7.33%
COc1cc(Nc2nccc(N3CCC(NC(=O)Nc4ccc5c(c4)OCO5)C3)n2)cc(OC)c1OC (centres undefined),11.1%,6.84%,8.87%
CCCCN(CCCC)Cc1cc(Nc2ccnc3cc(Cl)ccc23)ccc1O,4.85%,8.01%,4.18%
CCC(O)c1ccc(Br)cc1NC(=O)c1cccc(Cl)c1 (centres undefined),-1.21%,1.01%,-0.55%
COc1cc2ncnc(Nc3ccc(Br)c(Cl)c3)c2cc1OC,5.07%,5.81%,3.09%
Cc1nc(N)nc(N)c1-c1ccc(Cl)cc1,3.05%,2.21%,2.37%
CC(C)OC(=O)c1ccc(NC(=O)N[C@@H](Cc2ccc(O)cc2)C(=O)NC2CC3CCC(C2)N3Cc2ccccc2)cc1 (some centres undefined),5.85%,4.77%,-0.07%
COc1ccc(CCNc2nc(NCc3ccccc3)c3cc(OC)c(OC)cc3n2)cc1OC,5.66%,8.24%,0.26%

Compound,inhibition [1],inhibition [2],inhibition [3]
COCCN1CCN(Cc2ccc(-c3cccc(-c4nc5ccccc5[nH]4)c3)cc2)CC1,-3.03%,-1.3%,-2.88%
Cc1cc(N/N=C/c2ccccc2[N+](=O)[O-])c2cc(C(F)(F)F)ccc2n1,-3.14%,0.97%,1.45%
CC1CCCN(C(=O)C(C)Nc2cc(Cl)ccc2N2CCOCC2)C1 (centres undefined),1.2%,1.09%,-0.78%
C=Cc1c(C2CCN(CCCCNC(=O)c3ccc(-c4ccc(C#N)cc4)cc3)CC2)ccc2c1CCCC2,1.77%,4.14%,1.54%
Cc1ccc(Nc2nc(N/N=C/c3ccccc3[N+](=O)[O-])nc(Nc3ccc([N+](=O)[O-])cc3)n2)cc1C,12.9%,8.51%,5.3%
COc1ccc2sc(CNCCCNc3cc(=O)c4ccccc4[nH]3)c(Cl)c2c1,3.04%,3.59%,4.49%
COc1ccc(-c2cc(C(F)(F)F)n3ncc(C(=O)Nc4cc(C)ccc4O)c3n2)cc1OC,4.34%,2.45%,0.56%
O=S1(=O)C=C(c2ccccc2)CC1,1.23%,1.28%,1.41%
COc1cccc(NC(=O)Cn2c(C)c(C(=O)C(F)(F)F)c3ccccc32)c1,2.88%,1.7%,2.26%
O=C(/C=C/c1ccc(Cl)c(Cl)c1)NCCCCCN1CCC(CCNC(=O)c2snnc2-c2ccccc2)CC1,0.24%,4.7%,-0.16%
CN(C)C(=O)CN1CCN(c2ncnc(N3CCc4c([nH]c5ccccc45)[C@@H]3c3ccc4c(c3)CCO4)n2)CC1,4.28%,1.61%,-0.47%
Cc1cc(OCCCNC(=N)c2ccc3ccccc3c2)c(C(C)C)cc1Cl,2.28%,2.39%,-0.77%
Cc1nc(-c2ccc(C(F)(F)F)cn2)sc1C(=O)N1CCc2cc3nccc(N4CCN5CCC[C@H]5C4)c3cc21,7.49%,5.35%,0.8%
CS(=O)(=O)c1ccc(-c2cnc(N)c(-c3cccc(O)c3)c2)cc1,6.6%,6.49%,6.07%
O=C(Nc1ccc(OC2CCN(Cc3ccc(F)cc3)C2)c(Cl)c1)c1ccco1 (centres undefined),3.67%,3.44%,3.01%
O=C(Nc1cccc(-c2ccc(-c3nc4cc(F)ccc4[nH]3)cc2)c1)c1csnn1,12.4%,11.9%,11.1%
